Source: PubChem (National Center for Advancing Translational Sciences (NCATS))
In the library only some 7.7% were active in any assay of this set; here they are far more common.
Sm TGR block = qHTS Assay for the Inhibitors of Schistosoma Mansoni Peroxiredoxins; hit rate 3% among 360,000; purified TGR, DTNB reduction, TNB absorbance 405 nm; Schistosoma mansoni thioredoxin glutathione reductase (TGR), Q962Y6; Potency, µM (highest dose often 114 µM), for inactives: top-dose activity change, negative = inhibition, most hits filed as inhibitors; also: potency is read from the fitted curve at half-maximal effect; nearly all actives have a fitted effect of over 60% in size
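Kinetic colorimetric format: TGR-catalysed, NADPH-driven DTNB reduction monitored via TNB absorbance. Enzyme dispensed at 20 nM; compound exposure 15 min at room temperature before reaction start.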
HCMV inh = qHTS Assay for inhibitors of the human cytomegalovirus (HCMV) | HFF cells, HCMV-luciferase reporter, 72 h; active compounds read low | activity change, negative = inhibition, % at 57.5 µM | hit rate 4.5% among 410,000; in the data active = activity change below about -60%; inconclusive = no clear call, values can overlap the other calls; inactive = above about -39%
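Luciferase read-out from HCMV-luciferase-infected HFFs (MOI 1 PFU/cell) 72 h post infection at 37C; compounds added after 16 h cell attachment; activity normalized between buffer-only basal and Salinomycin (10uM) inhibitor controls.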
RE007 growth inh = qHTS Assay for Inhibitors of the HIV-1 protein Vpr; hit rate 0.21% among 360,000; S. pombe RE007 Vpr strain, BacTiter-Glo ATP luminescence, 24 h; Potency, µM (highest dose often 92.2 µM), for the others: at the top dose activity change, negative = less growth, usual class: inhibitors; AID 651644, 2012; active = well fitted falling curve with a large enough effect; inconclusive = small, poorly fitted or top-dose-only effect; inactive = no such curve, though single readings can be large or run the other way; also: potency is read from the fitted curve at half-maximal effect; nearly all actives have a fitted effect of over 50% in size
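Fission yeast RE007 carrying one integrated HIV-1 vpr copy, seeded at OD 0.01 in PMG+AL medium with 23 nL pinned compound. Grown 24 h at 30 degrees; viability read by BacTiter-Glo luminescence after 5 min.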
Tb PYK inh = qHTS of Trypanosoma Brucei Inhibitors | pyruvate kinase (Trypanosoma brucei), Q57TT1 | TbPYK enzyme, Kinase-Glo Plus ATP luminescence, 45 min | Potency, µM (doses to about 76.8 µM), for inactives: top-dose activity, negative = inhibition, usual class: inhibitors | hit rate 0.12% among 410,000; also: potency is read from the fitted curve at half-maximal effect; nearly all actives have a fitted effect of over 50% in size
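Activity of T. brucei pyruvate kinase was followed by Kinase-Glo Plus luminescence after the enzyme reacted 45 min at room temperature with 130 uM ADP (final) and substrate. Test compounds were added before ADP at multiple concentrations.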
FMDV antiviral = High Throughput Screening for Foot and Mouth Disease Virus Antivirals; AID 1159524, 2015; Potency, µM (top dose mostly 57.9 µM), for the others: top-dose activity change, negative = inhibition, usual class: inhibitors; FMDV antiviral cell-based qHTS; hit rate 1.2% among 410,000; calls by dose curve; tested in HEK293T cells; also: read-out not given here; potency is read from the fitted curve at half-maximal effect; nearly all actives have a fitted effect of over 45% in size
Giardia FBPA inh-1 = qHTS Assay for Inhibitors of Fructose-1,6-bisphosphate Aldolase from Giardia Lamblia; Potency, µM (titrated, usually from 59.6 µM), without a hit: top-dose activity, negative = inhibition, usual class: inhibitors; hit rate 0.71% among 290,000; AID 2451, 2010; purified Giardia FBPA; A8B2U2; also: potency is read from the fitted curve at half-maximal effect; nearly all actives have a fitted effect of over 55% in size
Target sequence (A8B2U2 whole entry, looked up): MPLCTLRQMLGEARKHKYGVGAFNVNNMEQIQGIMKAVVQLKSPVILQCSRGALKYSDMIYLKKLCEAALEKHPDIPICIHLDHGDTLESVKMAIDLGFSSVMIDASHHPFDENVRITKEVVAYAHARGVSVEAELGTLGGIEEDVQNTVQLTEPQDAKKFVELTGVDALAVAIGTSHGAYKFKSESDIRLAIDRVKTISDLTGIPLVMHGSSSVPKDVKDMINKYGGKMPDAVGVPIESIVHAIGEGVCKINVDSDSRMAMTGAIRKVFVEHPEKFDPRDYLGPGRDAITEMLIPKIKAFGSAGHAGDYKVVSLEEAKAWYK
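Giardia FBPA (40 nM reagent) was preincubated 10 min at RT with compound (up to 57.5 uM final), then substrate plus GAPDH/TPI/NAD/arsenate coupling system with diaphorase/resazurin was added; resorufin fluorescence (525/598 nm) was read after 20 min.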
Giardia growth = qHTS Assay for Inhibitors of Fructose-1,6-bisphosphate Aldolase from Giardia Lamblia: Giardia lamblia growth inhibition. shares compounds with Giardia FBPA inh-1. Giardia lamblia trophozoite growth inhibition. Potency, µM (top dose mostly 57.5 µM), inactives show top-dose activity change, negative = inhibition, most hits filed as inhibitors. hit rate 5% among 1,500. AID 2785, 2010;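 also: potency is read from the fitted curve at half-maximal effect; trophozoites exposed to compound for 48 h at 37 °C; nearly all actives have a fitted effect of over 70% in size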
Mammalian tox = qHTS Assay for Inhibitors of Fructose-1,6-bisphosphate Aldolase from Giardia Lamblia: Mammalian cellular toxicity | shares compounds with Giardia FBPA inh-1 | mammalian cell viability counter-screen, qHTS | Potency, µM (titrated, usually from 57.5 µM), inactives show at the highest dose viability change, negative = toxicity, usual class: inhibitors | hit rate 4% among 1,500;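 also: Chinese hamster ovary cells used as mammalian cytotoxicity surrogate; viability measured as cellular ATP by luminescence; potency is read from the fitted curve at half-maximal effect; compound exposure lasted 48 h before reading; nearly all actives have a fitted effect of over 60% in size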
Giardia FBPA inh-2 = qHTS Assay for Inhibitors of Fructose-1,6-bisphosphate Aldolase from Giardia Lamblia: Primary screen confirmation; shares compounds with Giardia FBPA inh-1; purified Giardia aldolase enzyme activity, qHTS; Potency, µM (top dose mostly 57.5 µM), without a hit: top-dose activity change, negative = inhibition, usual class: inhibitors; hit rate 5% among 1,500; also: potency is read from the fitted curve at half-maximal effect; nearly all actives have a fitted effect of over 45% in size
Rabbit FBPA inh = qHTS Assay for Inhibitors of Fructose-1,6-bisphosphate Aldolase from Giardia Lamblia: Rabbit FBPA Selectivity; Potency, µM (doses to about 57.5 µM), inactives show top-dose activity, negative = inhibition, actives largely listed as inhibitors; Rabbit muscle FBPA enzyme inhibition, selectivity counter-screen; hit rate 4% among 1,500; shares compounds with Giardia FBPA inh-1; also: potency is read from the fitted curve at half-maximal effect; nearly all actives have a fitted effect of over 60% in size
Target sequence (P00883 whole entry, looked up): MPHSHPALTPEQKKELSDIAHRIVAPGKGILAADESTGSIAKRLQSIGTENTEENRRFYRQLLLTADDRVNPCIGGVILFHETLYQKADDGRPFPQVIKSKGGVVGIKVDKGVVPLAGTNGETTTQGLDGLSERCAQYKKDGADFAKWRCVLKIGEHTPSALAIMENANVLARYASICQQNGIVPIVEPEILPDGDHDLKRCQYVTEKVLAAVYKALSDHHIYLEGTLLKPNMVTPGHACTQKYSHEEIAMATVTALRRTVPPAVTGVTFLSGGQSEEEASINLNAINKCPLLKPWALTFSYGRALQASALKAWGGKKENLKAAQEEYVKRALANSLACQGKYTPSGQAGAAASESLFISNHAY
GAPDH coupling = qHTS Assay for Inhibitors of Fructose-1,6-bisphosphate Aldolase from Giardia Lamblia: Coupling assay counterscreen confirmation; shares compounds with Giardia FBPA inh-1; GAPDH coupling enzyme counterscreen, biochemical, qHTS; Potency, µM (highest dose often 57.5 µM), inactives show at the highest dose activity change, negative = inhibition, actives largely listed as inhibitors; hit rate 6% among 1,500; also: potency is read from the fitted curve at half-maximal effect; nearly all actives have a fitted effect of over 55% in size
The depositor's hits bear a star; ? = inconclusive; . = no result given; ! = not active in a repeat; [ ] = dose if it differs, or a comment. Unless noted, calls follow the shape of the dose curve; as a rule, active = well fitted curve in the direction sought with a large enough effect; inconclusive = small, poorly fitted or top-dose-only effect, or another doubt; inactive = no such curve, though single readings can be large; an effect the other way counts as inactive or inconclusive. % is scaled to controls: 0 for no effect and ±100 for the full control effect.

SMILES	Sm TGR block	HCMV inh	RE007 growth inh	Tb PYK inh	FMDV antiviral	Giardia FBPA inh-1	Giardia growth	Mammalian tox	Giardia FBPA inh-2	Rabbit FBPA inh	GAPDH coupling
O=C(/C=C/c1cccs1)Nc1cccc(NC(=O)/C=C/c2cccs2)n1	-8%	-25	12%	4%	-21%	-14%	.	.	.	.	.
COc1ccc(NC(=O)NC2COc3ccccc3C2)c(OC)c1 (stereo not given)	4%	11	.	0%	1%	.	.	.	.	.	.
N#Cc1ccccc1NC(=S)NC(=O)c1cccnc1	?	10	3%	8%	5%	14µM*	28%	4%	6%	-2%	15%
CCN(CC)c1ccc(C=C2C(=O)NC(=S)NC2=O)cc1	16µM*	-29	8%	?	22µM*	14µM*	14µM*	0%	-10%	-1%	5%
Cc1ccc(C(=O)c2oc3ccccc3c2NC(=O)Cc2ccccc2)cc1	-5%	-17	.	-11%	14%	.	.	.	.	.	.
O=C(Nn1cc(C(=O)Nc2ccc(F)cc2F)c2ccccc2c1=O)c1cnccn1	2%	-22	-6%	-1%	-22%	18µM*	?	-9%	-9%	1%	-17%
CCN(CC)S(=O)(=O)c1ccc(C(=O)Nc2nnc(CSC)o2)cc1	3%	-22	-3%	6%	-8%	16µM*	18µM*	-5%	6%	10%	7%
Cc1ccc(NC(=O)CSc2cc(=O)n(C)c3ccc(Cl)cc23)c(Br)c1	3%	9	.	-5%	-17%	.	.	.	.	.	.
CN(C)C(CNC(C(=O)Nc1ccc([N+](=O)[O-])cc1Br)c1ccccc1)c1ccccc1 (stereo not given)	-16%	22	-13%	21%	0%	20µM*	-12%[10.4 µM]	-20%	1%	-4%	2%
COc1cc(OC)c(OC)cc1C=O	.	?	-16%	8%	-12%	1%	.	.	.	.	.
Nc1nc(N)c(S(=O)(=O)c2ccccc2)c(Nc2ccc(F)cc2)n1	12%	-1	.	-3%	-4%	.	.	.	.	.	.
O=C(CN1C(=O)C2CCCCN2c2ccc(C(=O)N3CCCC3)cc21)NCc1ccc(F)cc1 (stereo not given)	8%	1	.	-7%	27%	.	.	.	.	.	.
CN(CC(=O)Nc1cccc(F)c1)CC(=O)Nc1cc(S(=O)(=O)N2CCOCC2)ccc1Cl	-14%	0	2%	-1%	?	.	.	.	.	.	.
Cc1ccc(NC(=O)CN2C(=O)CSc3ccc(S(=O)(=O)N4CCCC4)cc32)cc1F	5%	-29	.	8%	-9%	.	.	.	.	.	.
CCC(Cn1nnc2ccccc2c1=O)NC(=O)Nc1cccc(Cl)c1 (stereo not given)	-6%	23	.	1%	4%	.	.	.	.	.	.
O=C(COc1ccc(Cl)cc1)N1CCN(Cc2ccc([N+](=O)[O-])cc2)CC1	-3%	?	-18%	-10%	?	22µM*	-8%[10.4 µM]	-5%	-2%	2%	8%
Cc1ccc2nc(CSc3nnc(NC(=O)C(C)C)s3)cc(=O)n2c1	0%	?	.	0%	-28%	.	.	.	.	.	.
O=C(O)Cc1sc(Nc2ccc(Cl)cc2)nc1-c1cccs1	-24%	7	-3%	-27%	57%	18µM*	15%	-5%	3%	9%	2%
COc1ccc2nc(NC(=O)c3nc(SCc4cccc(C)c4)ncc3Cl)sc2c1	-2%	8	.	-4%	-8%	.	.	.	.	.	.
CCn1c(=O)c(C(=O)CN(C)Cc2cccc(OC)c2OC)c(N)n(Cc2ccccc2)c1=O	-1%	-29	-5%	17%	-17%	16µM*	34%	-7%	2%	4%	-9%
CCOc1ccc(CNC(=O)Cc2ccc(NC(=O)N3CCSc4ncccc43)cc2)cc1	1%	0	.	7%[15.4 µM]	-22%	.	.	.	.	.	.
S=c1[nH]nc(CCCc2n[nH]c(=S)o2)o1	0%	46	1%	?	-2%	0.5µM*	15%[38.3 µM]	-10%	?	14%	-1%
O=C(O)c1cc(-c2ccccn2)n[nH]1	1%	-3	1%[3.69 µM]	.	7%	6.3µM*	-9%	-4%	10%	6%	12%
COc1ccc(-c2ccc(C(=O)N(C)Cc3csc(C)n3)c(N3CCC(N4CCc5ccccc5C4)CC3)n2)cc1	.	.	.	.	52%	.	.	.	.	.	.
N#Cc1ccc(N=c2ssnc2Cl)cc1	?	-30	35µM*!	14µM*	?	16µM*	-8%	-12%	-23%	40µM*	11%
CC(C)(C)c1ccccc1OCCCCCn1ccnc1	1%	13	-10%	47%	-28%	18µM*	68%	8%	-14%	-20%	-13%
OC(CNc1ccccc1)Cn1ccc2ccccc21 (stereo not given)	.	23	-12%	-12%	-4%	18µM*	?	-4%	-4%	1%	4%
COc1ccc(NC(=O)c2cc(S(=O)(=O)N3CCCC3)ccc2OC)cc1	-10%	?	7%	4%	6%	7%	.	.	.	.	.
